This passage reports growth results from PubChem BioAssay (NCI).

Each structure is given as a SMILES string. About 83,000 compounds went through this panel and 20% of them were active in at least one assay; those are over-represented in the sample as a whole.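 Compound tested at a single concentration for 48 hours in 96-well plates; a percent growth value below 10 was scored as active.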 Calls of active or inactive are those of the source.

For this assay, the system named is ACHN renal. Description: NCI-60 one-dose screen, 48 h (100 = growth as untreated, 0 = no growth, -100 = all killed). The conditions noted are these: 10 µM unless noted.
On to `Cn1nc(C(F)(F)F)cc1-c1cc(Cl)c(OCc2ccc(Cl)cc2)c(-c2ccc(Cl)c(C(F)(F)F)c2)c1O`, for which the growth was -11.4% (active).

With `CC(=O)O[C@H]1[C@H](CC#CC#CC[C@@H]2C[C@]3(C)[C@H]4CC=C5[C@H]6[C@@H](C)[C@H](C)CC[C@]6(C(=O)NCCN(CCN)CCN)CC[C@@]5(C)[C@]4(C)CC[C@H]3C(C)(C)[C@H]2OC(C)=O)C[C@]2(C)[C@H]3CC=C4[C@H]5[C@@H](C)[C@H](C)CC[C@]5(C(=O)NCCN(CCN)CCN)CC[C@@]4(C)[C@]3(C)CC[C@H]2C1(C)C`, the growth is 75.9% (inactive).

As for `CC(=O)c1ccc(Nc2nc(Cl)nc(Oc3c(Cl)cccc3Cl)n2)cc1`, the growth is 98.3% (inactive).

Regarding `Oc1[nH]c2ccccc2c1/C=c1/ccc2c(c1)N=C(c1ccc(C(F)(F)F)cc1)N=2`, the growth was 58.7% (inactive).

Regarding `Brc1cccc(-n2ncc3c(Nc4ccc(-c5nnc(-c6ccccc6)o5)cc4)ncnc32)c1`, the growth was 96.7% (inactive).

With `CCNC(=S)N(Cc1ccccc1)Cc1ccccc1`, the growth was 96.3% (inactive).

As to `COc1cccc(CC(C)=C(c2ccc(OCCCN(C)C)cc2)c2ccc(OCCCN(C)C)cc2)c1`, the growth is -98.3% (active).

`N[C@@H](CO)C(=O)O`: the growth is 107% (inactive).

As for `O=C(c1ccc(C(F)(F)F)c(Cl)c1)N(Cc1ccc(Cl)cc1)c1ccc(-c2cc(C(F)(F)F)[nH]n2)c(O)c1`, the growth was 3.03% (active).

Consider `c1ccc(C(Nc2ccccn2)(c2ccccc2)c2ccccc2)cc1`, for which the growth is 69.3% (inactive).

As to `CC[C@H](Nc1nc(N)nc(N)c1Cl)c1nc2cccc(NCc3ccc(C(=O)NO)cc3)c2c(=O)n1-c1ccccc1`, the growth is 3.82% (active).

For the compound `N#Cc1nc(-c2ccc(Cl)cc2)cc(-c2ccc(Nc3nc(N4CCCCC4)nc(N4CCCCC4)n3)cc2)c1N`, the growth was 96.8% (inactive).

Consider `C#CC[C@@H]1C[C@]2(C)[C@H]3CC=C4[C@H]5[C@@H](C)[C@H](C)CC[C@]5(C(=O)NCCCCN)CC[C@@]4(C)[C@]3(C)CC[C@H]2C(C)(C)[C@H]1OC(C)=O`, for which the growth is 89.5% (inactive).

On to `Cn1nc(C(F)(F)F)cc1-c1c[nH]c(OCc2ccc(Cl)cc2)c(-c2ccc(Cl)c(C(F)(F)F)c2)c1=O`, for which the growth is -15.8% (active).

For the compound `COc1ccc(NC(=O)c2ccc(C(F)(F)F)nc2Nc2ccc(Cl)cc2C)cc1Cl`, the growth was 14.5% (inactive).

On to `O=C(Cn1nncc1CN1C(=O)CSC1=O)Nc1ccc(F)cc1`, for which the growth was 97.9% (inactive).

In the case of `COc1ccc(NC(=O)/C=C/c2ccc(Cl)c(Cl)c2)cn1`, the growth is 93.4% (inactive).

As to `CCCCNCC(O)c1cc(-c2ccc(C(F)(F)F)cc2)nc(-c2ccc(C(F)(F)F)cc2)c1` (stereo not drawn), the growth is -71.6% (active).

In the case of `CCCc1cc2c(cc1CN(Cc1cc3c(cc1CCC)OCO3)C(=N)OCC)OCO2`, the growth was 90.4% (inactive).

Take `CCCNC(=S)N/N=C(\C)c1ccccn1`: the growth was 10.8% (inactive).

Regarding `C#CC[C@@H]1C[C@]2(C)[C@H]3CC[C@@H]4[C@H]5C(C(=C)C)CC[C@]5(C(=O)NCCCN5CCN(CCCN)CC5)CC[C@@]4(C)[C@]3(C)CC[C@H]2C(C)(C)[C@H]1OC(C)=O` (stereo partly drawn), the growth is -97.8% (active).

Turning to `COc1cc2nccc(Oc3ccc(NC(=O)C4(C(=O)Nc5c(F)cc(F)cc5F)CC4)cc3)c2cc1Oc1ccc(N)cn1`, the growth is 50.9% (inactive).

On to `COc1ccc2[nH]c(C(=O)OCc3ccc4cccc(O)c4n3)cc2c1`, for which the growth was -98.4% (active).

With `CCOCC(O)(c1ccc(Cl)cc1)c1ccc(Cl)cc1`, the growth is 98.7% (inactive).

On to `Cc1cc(C)cc(NC(=O)Cn2nncc2CN2C(=O)CSC2=O)c1`, for which the growth is 99.6% (inactive).

Consider `Cc1ccc(NC(=O)Cn2nncc2CN2C(=O)CSC2=O)cc1C`, for which the growth was 100% (inactive).

For the compound `COC(=O)/C=C/c1cc(OC(C)=O)c2c(c1)[C@@H](C(=O)OC)[C@H](c1ccc(OC(C)=O)c(OC(C)=O)c1)O2`, the growth is 24.3% (inactive).

For the compound `N=c1n(Cc2ccccc2)c(N)cc(=O)n1Cc1ccccc1`, the growth is 4.21% (active).

On to `CC(C)[C@H](CN)NC[C@H](C)NS(=O)(=O)c1ccc(C(C)(C)C)cc1`, for which the growth was 103% (inactive).

With `COc1ccc(/C(=C\c2ccc3c(c2)OCO3)C(=O)Nc2nc3ccccc3s2)cc1`, the growth is 96.6% (inactive).

As for `Cc1ccc(-c2cnc3sc4ccc(Cl)cc4n23)cc1`, the growth was 92.2% (inactive).

As for `COc1cc(C2Nc3ccccc3S2)cc(CN2CCOCC2)c1O` (stereo not drawn), the growth is 88.3% (inactive).

On to `CC1=C(O)C(=O)C(c2c(C)cc(C)c(Br)c2C)=C(O)C1=O`, for which the growth is 54% (inactive).
